Assay results published in PubChem BioAssay AID720511 (Broad Institute, 2013).
Among all 350,000 compounds or so, about 1,300 (0.37%) were called active.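 The calls were made as follows: active = mean added fluorescence quench of at least 8% versus neutral control, with both replicates also reaching 8%; inconclusive = only one of the mean or replicate conditions met; inactive = mean below 8% and not both replicates reaching 8%.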 Only a selection was taken, and actives are over-represented in it overall.

Assay: F508del CFTR correction, initial screen, CFBE line, single point (AID 720511);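 also: cells transiently co-express mutant CFTR-F508del with the halide-sensitive YFP; corrector assay measuring rescue of mutant channel to the surface after 24 h compound exposure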
Settings: CFBE cells, YFP halide quenching, at 7.58 µM, stronger effect = higher value, % fluorescence drop versus neutral controls, stimulated with forskolin plus potentiator P3

SMILES | activity (quench increase)
Cc1ccc(S(=O)(=O)Nc2cccc3c2O[C@@H](CN(C)S(=O)(=O)c2ccc(C)cc2)[C@H](C)CN([C@@H](C)CO)C3=O)cc1 | -1.75% (inactive)
O=C(NCC[C@H]1CC[C@H](NC(=O)C2CC2)[C@@H](CO)O1)c1ccc(F)cc1 | 1.43% (inactive)
C=CCNc1nc(Nc2ccc(Cl)cc2)nc(OC)n1 | 1.27% (inactive)
O=C1c2ccccc2C(=O)N1CCC#Cc1ccc2cc(C3(O)CCCCC3)oc(=O)c2c1 | 4.94% (inactive)
Cc1c(C(=O)NC(C)C2CC3CCC2C3)cccc1[N+](=O)[O-] (centres undefined) | -0.675% (inactive)
COc1ccc(NC(=O)Nc2ccc3c(c2)[C@H]2C[C@H](CC(=O)NC4CCCC4)O[C@H](CO)[C@H]2O3)cc1 | 2.1% (inactive)
CC(=O)NC[C@H]1[C@@H](c2ccc(C#CC(C)C)cc2)[C@@H](CO)N1Cc1ccccn1 | -0.601% (inactive)
COc1ccc2c3c(n(C)c2c1)[C@@H](CO)N(CC1CC1)CC31CCN(C(=O)c2cccc(F)c2)CC1 | -0.0985% (inactive)
Oc1ccc2ccccc2c1N=Nc1nccs1 | 13.5% (active)
CCC(=O)c1ccc(OCC(=O)OCC(=O)NC2CCCCCC2)cc1 | 5.07% (inactive)
CN(CC(=O)Nc1ccc(Cl)cc1)C(=O)CNC(=O)c1ccc2ccccc2c1 | -7.73% (inactive)
C[C@@H]1CN([C@@H](C)CO)C(=O)c2cc(NS(C)(=O)=O)ccc2O[C@@H]1CN(C)C(=O)Nc1ccc(F)cc1 | -3.43% (inactive)
C[C@H](CO)N1C[C@H](C)[C@@H](CN(C)C(=O)C2CC2)Oc2ncc(-c3cccc(C#N)c3)cc2C1=O | 0.111% (inactive)
CN(c1ccc(O)cc1)c1nc(-c2cccnc2)cs1 | 3.59% (inactive)
COc1ccc(NC(=O)C2(C)Cc3c(-c4cccc(NC(C)=O)c4)ccnc3O2)cc1 (centres undefined) | 9.41% (active)
C[C@@H]1CN([C@@H](C)CO)S(=O)(=O)c2ccc(C#Cc3ccccc3)cc2O[C@@H]1CN(C)C(=O)Nc1ccccc1 | 3.03% (inactive)
CCS(=O)(=O)N1CCC2(CC1)CN[C@H](CO)c1c2c2ccc(OC)cc2n1C | 0.371% (inactive)
Cc1noc(C)c1S(=O)(=O)N(C)C[C@H]1Oc2c(NC(=O)c3cnccn3)cccc2C(=O)N([C@H](C)CO)C[C@H]1C | -0.706% (inactive)
COc1ccc(/C=C2/CCCc3ccccc3C2=O)cc1 | 14.3% (active)
CCOc1ccccc1CNS(=O)(=O)c1cc(-c2cc(C)no2)ccc1C | -0.998% (inactive)
COc1ccc(/C=C2\CCc3ccccc3C2=O)c(OC)c1OC | -2.36% (inactive)
Cc1ccc(S(=O)(=O)Nc2ccc3c(c2)C(=O)N([C@@H](C)CO)C[C@@H](C)[C@H](CN(C)C(=O)NC(C)C)OCCCC[C@H](C)O3)cc1 | -0.752% (inactive)

SMILES | activity (quench increase)
COc1ccccc1CCNC(=O)C(=O)NCCC1CCCCN1S(=O)(=O)c1cccs1 (centres undefined) | 0.824% (inactive)
Nc1c(Cl)cc(S(N)(=O)=O)cc1S(N)(=O)=O | -0.405% (inactive)
CC(C)NC(=O)Nc1ccc2c(c1)C(=O)N([C@H](C)CO)C[C@H](C)[C@H](CN(C)C(=O)CCC(F)(F)F)OCCCC[C@H](C)O2 | 0.243% (inactive)
Oc1ccc(/C=N/Nc2nc(-c3ccccc3F)nc3ccccc23)c(O)c1 | 12.3% (active)
O=S(=O)(Cc1ccc(Cl)cc1Cl)c1ccc(Cl)cc1 | 12.1% (active)
COc1cc(OC)cc(C(=O)N[C@H](C(=O)NNC(=O)c2ccc(Br)cc2)C(C)C)c1 | -1.77% (inactive)
Cn1cc(C2OC(=O)c3ccccc32)c2ccccc21 (centres undefined) | 1.54% (inactive)
O=C1CN(S(=O)(=O)Cc2ccccc2)C[C@@H]2[C@@H](c3ccc(C#Cc4ccccc4)cc3)[C@@H](CO)N12 | 7.93% (inactive)
COc1cccc(-c2cnc3c(NC(C)=O)cc(-c4cc(F)ccc4OC)cn23)c1 | 9.31% (active)
C[C@@H]1CN([C@H](C)CO)C(=O)c2cccc(NC(=O)Nc3ccccc3)c2O[C@@H]1CN(C)C(=O)NC1CCCCC1 | -1.15% (inactive)
Cc1ccccc1-c1ccc([C@H]2[C@H]3CN(S(=O)(=O)c4ccc(F)cc4)CCCCN3[C@H]2CO)cc1 | -0.288% (inactive)
CCC(=O)Nc1ccc2c(c1)C(=O)N(C)[C@@H]1CC[C@@H](CC(=O)NCc3ccccc3Cl)O[C@H]1CO2 | -0.213% (inactive)
COc1ccc(CNS(=O)(=O)c2cc(-c3cc(C)no3)ccc2C(C)C)cc1 | 10.7% (active)
CCc1c(C)nc2c(-c3ccccc3)c(C)nn2c1Nc1ccc(NC(C)=O)cc1 | 0.439% (inactive)
NC(=O)CC(NC(=O)Cc1ccc(Br)cc1)c1ccc(NC2CC3CCC2C3)c([N+](=O)[O-])c1 (centres undefined) | 10.1% (active)
Cc1noc(C)c1NC(=O)N(C)C[C@H]1OCCCC[C@@H](C)Oc2ccc(NC(=O)NC(C)C)cc2C(=O)N([C@H](C)CO)C[C@@H]1C | 1.72% (inactive)
O=C1c2cccc3c([N+](=O)[O-])ccc(c23)C(=O)N1CC1CCCO1 (centres undefined) | 0.491% (inactive)
Cc1cc2oc(=O)cc(-c3ccccc3)c2c(C)c1-c1ccc(OC(F)(F)F)cc1 | 1.07% (inactive)
O=C(CN1CCOCC1)Nc1cccc([N+](=O)[O-])c1 | -2.49% (inactive)
CCOc1ccc(-c2cc(C(=O)N/N=C/c3ccc(O)cc3)c3ccccc3n2)cc1 | 12.2% (active)
C[C@H](CO)N1C[C@H](C)[C@@H](CN(C)Cc2ccc(Cl)c(Cl)c2)Oc2ccc(NC(=O)Nc3ccc(C(F)(F)F)cc3)cc2CC1=O | 12.6% (active)
CCOC(=O)C1CSCCS(=O)(=O)N1Cc1ccc(Cl)cc1 (centres undefined) | -1.25% (inactive)
